# In PubChem BioAssay (Tox21):
# “And” between values parts separate entries of the source, which are not always exact repeats. Equal entries are not always repeated. Inconclusive results are not listed. A call without a number means that no potency is given here. The source made the active and inactive calls. Calls follow the shape of the dose curve; as a rule, active = well fitted activation curve with a large enough effect in the repeat runs; inconclusive = weak or mixed curves; inactive = flat fitted curve, though single readings scatter.
# Experiment: A CellTox Green Cytotoxicity Assay to monitor cytotoxicity in HepG2 cells - 32 hour (AID 1224883); also: nearly all actives have a fitted effect of over 50% in size
# Settings: CellTox Green fluorescence; series mostly up to 76.8 µM
# Text: National Center for Advancing Translational Sciences [NCATS]
# NIH Chemical Genomics Center [NCGC]
# U.S. Environmental Protection Agency [EPA]
# National Institutes of Environmental Health Sciences [NIEHS]
# National Toxicology Program [NTP]
# Cell-based models are critical for drug discovery. Determining the natural cytotoxic effects resulting from test compounds is an essential research activity. A CellTox Green Cytotoxicity Assay to monitor cytotoxicity in real time of continues cell culture during 40 hours of the compound treatment was used to screen Tox21 10K library compounds in HepG2 cells. CellTox Green Cytotoxicity Assay is a nonlytic, homogeneous, biofluorescent method to measure cytotoxicity in cell culture after experimental manipulation. The assay system uses a proprietary asymmetric cyanine dye that is excluded from viable cells but preferentially stains the dead cell's DNA. […] Viable cells produce no appreciable increases in fluorescence. Therefore, the fluorescence signal produced by the binding interaction with dead cell DNA is proportional to cytotoxicity.
# The mixture of HepG2 cell suspension and reagents were dispensed at 600cells/6 ul/well in 1536-well tissue culture treated black solid bottom plates using a Multidrop dispenser. After the assay plates were incubated at a 37 C/5% CO2 incubator for 5 hours, 23 nL of compounds dissolved in DMSO, positive and negative controls was transferred to the assay plate by a pintool work station. The plates were incubated at 37 C for 40 hours. The fluorescence intensity were measured at 0h, 8h, 16h, 24h, 32h and 40h time points using ViewLux plate reader during compound treatment.
# Potency is read from the fitted curve at half-maximal effect.
row,Compound,Potency
1,Oc1cccc(O)c1O,inactive
2,CCN(CC)CCNC(=O)COc1ccc(OC)cc1,inactive
3,CO/N=C(/C(=O)N[C@@H]1C(=O)N2C(C(=O)O)=C(COC(N)=O)CS[C@H]12)c1ccco1,inactive
4,O=C(O)c1ccc(OCCCOc2ccc(C(=O)O)cc2)cc1,inactive
5,O=C1c2ccccc2C(=O)N1CCc1noc(-c2ccc(CN3CCCCCC3)s2)n1,35.7 µM (active)
6,CCOC(=O)c1ccc(I)cc1,inactive
7,CC(C)=CCC1C(=O)N(c2ccccc2)N(c2ccccc2)C1=O,inactive
8,CC1(C)[C@@H](OC(=O)CCC(=O)O)CC[C@]2(C)[C@H]3C(=O)C=C4[C@@H]5C[C@@](C)(C(=O)O)CC[C@]5(C)CC[C@@]4(C)[C@]3(C)CC[C@@H]12,inactive
9,CCn1cc(C(=O)O)c(=O)c2cc(F)c(N3CCNCC3)cc21,inactive
10,CC(C)(C)CC(=O)OCC(=O)[C@@]1(O)CC[C@H]2[C@@H]3CCC4=CC(=O)C=C[C@]4(C)[C@H]3[C@@H](O)C[C@@]21C,inactive
11,O=Cc1c2ccccc2c(Cl)c2ccccc12,inactive
12,COc1ccccc1Oc1c(NS(=O)(=O)c2ccc(C(C)(C)C)cc2)nc(-c2ncccn2)nc1OCCO,inactive
13,Cc1ccc(C(C)(C)O)cc1,inactive
14,COc1ccccc1N1CCN(CC(O)COc2cccc3ccccc23)CC1 (stereo not given),26.8 µM (active)
15,Cc1cccc(N(C)C(=S)Oc2ccc3c(c2)CCC3)c1,inactive
16,CCC1(CO)COCOC1,inactive
17,CN1CCCN=C1COC(=O)C(O)(c1ccccc1)C1CCCCC1 (stereo not given),inactive
18,CC(=O)N/N=C/c1ccc([N+](=O)[O-])o1,inactive
19,CCCCCCCC/C=C\CCCCCCCCO,inactive
20,OCCN1CCN(CCCN2c3ccccc3Sc3ccc(Cl)cc32)CC1,16.9 µM (active)

row,Compound,Potency
1,C[C@]12CC[C@@H]3c4ccc(O)cc4CC[C@H]3[C@@H]1CC[C@@H]2OC(=O)CCC1CCCC1,49 µM (active) and 23.9 µM (active)
2,Cc1[nH]cnc1CN1CCc2c(c3ccccc3n2C)C1=O,inactive
3,COC(=O)[C@H]1[C@H]2C[C@@H]3c4[nH]c5cc(OC)ccc5c4CCN3C[C@H]2C[C@@H](OC(=O)/C=C/c2ccc(O)c(OC)c2)[C@@H]1OC,23.9 µM (active)
4,CCC(=O)OC,inactive
5,C[C@@H]1CC(=O)NN=C1c1ccc(NN=C(C#N)C#N)cc1,16.9 µM (active) and 10.7 µM (active)
6,CCC1NC(=O)c2cc(S(N)(=O)=O)c(Cl)cc2N1 (stereo not given),inactive
7,CC(CO)CO,inactive
8,CCC1CO1 (stereo not given),inactive
9,OCCOCC#CCOCCO,inactive
10,Brc1cc2ccccc2c2ccccc12,inactive
11,Nc1nc2ccc([N+](=O)[O-])cc2s1,43.6 µM (active)
12,FC(F)(F)c1ccccc1Cl,inactive
13,CCOc1cccc(-n2cc(C(=O)N3CCN(c4cc(C(=O)O)c5ccccc5c4)CC3)nc2-c2ccc(C)cc2)c1,inactive
14,O=[N+]([O-])c1ccc(O/N=C/c2cc(Br)c(O)c(Br)c2)c([N+](=O)[O-])c1,inactive
15,C[C@@H](O)[C@H]1C(=O)N2C(C(=O)O)=C([C@H]3CCCO3)S[C@H]12,inactive
16,CN1C(=O)OC(C)(C)C1=O,inactive
17,CCCCCCCCCI,inactive
18,CC(=O)Nc1ccc(C)cc1C,inactive
19,O=C(OCC(O)CO)c1ccccc1Nc1ccnc2cc(Cl)ccc12 (stereo not given),9.52 µM (active)
20,Nc1cccc2c1CN(C1CCC(=O)NC1=O)C2=O (stereo not given),inactive
